PubChem BioAssay (NCATS)
Values without a mark were called inactive. Records with an inconclusive call do not appear. The source made the active and inactive calls. Unless noted, calls come from the whole dose curve; as a rule, active = well fitted curve in either direction with a large enough effect (not every such curve was filed as active); inconclusive = small, poorly fitted or top-dose-only effect, or another doubt; inactive = flat fitted curve, though single readings scatter.

Key:
[1] = biological target: Lysosomal acid glucosylceramidase (Homo sapiens) (UniProt P04062); test: Glucocerebrosidase-p2 (AID 348; in the data active = potency below about 10 µM; note: potency is the fitted concentration of half-maximal effect); conditions: purified GBA, blue fluorogenic substrate, 40 min
Procedure, shortened: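 Compounds titrated from 0.6 nM upwards against 0.2 nM enzyme in pH 5.9 citric acid/KH2PO4, taurocholate, tween-20; blue fluorogenic substrate 80 uM, 40 min room temperature, stopped and read Ex 365/Em 440 for AC50.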

[2] = AP1 Signaling Pathway (AID 357); conditions: ME-180 AP-1-bla reporter, EGF-induced, beta-lactamase ratio, 5 h; at 7.69 µM (top of the series) unless noted;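 note: ME-180 reporter cells stimulated with EGF at its EC50 level; % is set by controls: 0 for no effect and ±100 for the full control effect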
Procedure, shortened: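 AP-1-bla ME-180 cells, Opti-MEM + 0.5% dialyzed FBS, plated overnight 37 °C. Cpd titration + EC50 EGF, 5 h 37 °C. CCF4 2.5 h RT; ex 405, em 460/530 ratio → %activity, AC50.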

[3] = biological target: Cytochrome P450 1A2 (Homo sapiens) (UniProt P05177); test: p450-cyp1a2 (AID 410; calls by dose curve; note: potency is the fitted concentration of half-maximal effect;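 for activity change, negative = inhibition: -100% = full effect of reference inhibitor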); conditions: recombinant CYP1A2, luciferin-ME demethylation, luminescence; series mostly up to 11.4 µM
Procedure, shortened: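 Human CYP1A2 (20nM) demethylated Luciferin-ME at its Km (100uM) in 100mM KPO4. After 10 min compound preincubation, NADPH regeneration ran the reaction 60 min at room temperature. Luciferin was read by luminescence, normalized to 57 uM furafylline.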

[4] = NFAT Signaling Pathway (AID 444); conditions: Jurkat NFAT-bla M1, carbachol, beta-lactamase ratio, 5 h; at 7.69 µM (top of the series) unless noted;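 note: carbachol stimulus at about its EC50 of 1 µM final; % is set by controls: 0 for no effect and ±100 for the full control effect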
Procedure, shortened: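 Jurkat cells carrying an NFAT-driven β-lactamase reporter and co-transfected muscarinic M1 receptor were treated with compound plus carbachol (1 uM final, an EC50 level) for 5 h at 37 °C. CCF4 loading followed for 1 h at RT; 460/530 nm ratio gave %activity.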

[5] = Stat Signaling Pathway (AID 446); conditions: ME-180 SIE beta-lactamase reporter, IL-6 stimulated, 5 h; at 7.69 µM (top of the series) unless noted;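 note: ME-180 cervical cancer cells given 40 pM IL-6 alongside compound; SIE-controlled beta-lactamase reporter measured as 460/530 nm FRET emission ratio; % is set by controls: 0 for no effect and ±100 for the full control effect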
Procedure, shortened: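 Reporter line: ME-180 cervical carcinoma, SIE-beta-lactamase. Treatment: compound with 40 pM IL-6, 5 hrs, 37 C, in low-serum OPTI-MEM with 10 mM HEPES pH 7.3. Detection: 460/530 nm fluorescence.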

[6] = biological target: Glucocorticoid receptor (Homo sapiens) (UniProt P04150); test: GR-GFP Redistribution (AID 450;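 active = compounds whose dose series gives a full or clear partial fitted curve of increased nuclear translocation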; note: potency is the fitted concentration of half-maximal effect); conditions: U2OS GR-GFP nuclear translocation, laser cytometry, 2 h
[7] = biological target: Glucocorticoid receptor (Homo sapiens) (UniProt P04150); test: GR-EFC Redistribution (AID 451; calls by dose curve; note: potency is the fitted concentration of half-maximal effect); conditions: CHO-K1 GR-EFC translocation, beta-gal luminescence, 2 h
Procedure, shortened: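 CHO-K1 cells stably expressing nuclear-localized β-gal enzyme acceptor and GR fused C-terminally to the enzyme donor fragment; ligand-driven nuclear translocation restores β-gal by complementation. Compounds titrated up to 46 uM final, 2 h at 37 °C; luminescence read.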

[8] = biological target: Mitogen-activated protein kinase 10 (Mus musculus) (UniProt Q61831); test: JNK3 AlphaScreen Assay (AID 530); conditions: JNK3 lysate, c-Jun phosphorylation; series mostly up to 11.4 µM;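 note: kinase came from lysate of stimulated human HepG2 cells; signal reports phosphorylation of biotinylated GST-cJun 1-79 at Ser73 with 10 µM ATP; % is set by controls: 0 for no effect and ±100 for the full control effect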
Procedure, shortened: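 JNK3 came from HepG2 lysates pre-activated with IL-1beta and TNF-alpha and phosphorylated biotinylated GST-cJun (1-79) at 10 uM ATP, pH 7.6, room temperature. Compounds were titrated. AlphaScreen signal used anti-phospho-cJun (Ser73) antibody.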

[9] = biological target: 3',5'-cyclic-AMP phosphodiesterase 4B (Homo sapiens) (UniProt Q07343); test: qHTS Assay for Inhibitors of PDE-IV (AID 607; active = well fitted activation curve with a large enough effect in the main read-out, with a control signal flat, not every such curve was filed as active; note: % of control where 0% means no effect); conditions: HEK293 ACTOne CNG channel cells, membrane potential fluorescence; series mostly up to 22.9 µM
Procedure, shortened: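 Cell-based read-out of cAMP via a modified cyclic nucleotide-gated channel and membrane potential dye (535/590 nm) in HEK293 cells expressing PDE4 endogenously. Compounds tested up to 22.9 uM final; 100 uM RO 20-1724 reference.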

Chain of Cytochrome P450 1A2 (Homo sapiens) (P05177 whole entry, looked up): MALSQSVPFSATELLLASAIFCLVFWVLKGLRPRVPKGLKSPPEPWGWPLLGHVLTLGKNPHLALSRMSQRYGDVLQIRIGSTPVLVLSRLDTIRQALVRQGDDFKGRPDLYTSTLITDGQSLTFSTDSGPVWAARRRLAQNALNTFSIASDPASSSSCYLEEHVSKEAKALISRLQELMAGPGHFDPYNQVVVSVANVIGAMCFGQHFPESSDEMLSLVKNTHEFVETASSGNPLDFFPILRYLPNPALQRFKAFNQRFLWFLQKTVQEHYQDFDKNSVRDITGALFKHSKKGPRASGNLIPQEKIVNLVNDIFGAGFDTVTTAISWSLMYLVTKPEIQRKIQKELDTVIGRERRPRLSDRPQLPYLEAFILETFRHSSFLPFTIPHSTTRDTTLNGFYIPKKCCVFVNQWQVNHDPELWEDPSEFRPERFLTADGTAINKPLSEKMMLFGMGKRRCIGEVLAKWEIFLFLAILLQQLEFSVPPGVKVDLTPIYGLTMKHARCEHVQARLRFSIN
Chain of 3',5'-cyclic-AMP phosphodiesterase 4B (Homo sapiens) (Q07343 whole entry, looked up): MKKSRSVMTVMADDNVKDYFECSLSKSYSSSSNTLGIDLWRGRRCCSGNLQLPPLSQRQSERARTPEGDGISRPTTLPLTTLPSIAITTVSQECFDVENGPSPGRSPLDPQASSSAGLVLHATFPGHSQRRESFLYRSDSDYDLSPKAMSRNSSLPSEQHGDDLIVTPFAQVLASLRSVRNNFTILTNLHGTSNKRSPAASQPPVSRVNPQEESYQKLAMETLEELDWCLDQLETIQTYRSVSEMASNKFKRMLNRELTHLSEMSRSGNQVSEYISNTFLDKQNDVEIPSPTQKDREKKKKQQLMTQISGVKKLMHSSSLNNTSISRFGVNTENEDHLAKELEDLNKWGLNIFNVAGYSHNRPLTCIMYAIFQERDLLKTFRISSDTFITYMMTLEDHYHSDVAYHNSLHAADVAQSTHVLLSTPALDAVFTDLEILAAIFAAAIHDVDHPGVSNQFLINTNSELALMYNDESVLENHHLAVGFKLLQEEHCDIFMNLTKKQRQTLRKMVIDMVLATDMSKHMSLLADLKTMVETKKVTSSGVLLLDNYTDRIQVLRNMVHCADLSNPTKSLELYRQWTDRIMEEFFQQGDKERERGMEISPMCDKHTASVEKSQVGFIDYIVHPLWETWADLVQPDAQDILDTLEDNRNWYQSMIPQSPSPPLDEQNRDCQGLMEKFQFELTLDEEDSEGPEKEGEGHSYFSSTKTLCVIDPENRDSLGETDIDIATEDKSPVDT
Chain of Glucocorticoid receptor (Homo sapiens) (P04150 whole entry, looked up, the tested form may be a part): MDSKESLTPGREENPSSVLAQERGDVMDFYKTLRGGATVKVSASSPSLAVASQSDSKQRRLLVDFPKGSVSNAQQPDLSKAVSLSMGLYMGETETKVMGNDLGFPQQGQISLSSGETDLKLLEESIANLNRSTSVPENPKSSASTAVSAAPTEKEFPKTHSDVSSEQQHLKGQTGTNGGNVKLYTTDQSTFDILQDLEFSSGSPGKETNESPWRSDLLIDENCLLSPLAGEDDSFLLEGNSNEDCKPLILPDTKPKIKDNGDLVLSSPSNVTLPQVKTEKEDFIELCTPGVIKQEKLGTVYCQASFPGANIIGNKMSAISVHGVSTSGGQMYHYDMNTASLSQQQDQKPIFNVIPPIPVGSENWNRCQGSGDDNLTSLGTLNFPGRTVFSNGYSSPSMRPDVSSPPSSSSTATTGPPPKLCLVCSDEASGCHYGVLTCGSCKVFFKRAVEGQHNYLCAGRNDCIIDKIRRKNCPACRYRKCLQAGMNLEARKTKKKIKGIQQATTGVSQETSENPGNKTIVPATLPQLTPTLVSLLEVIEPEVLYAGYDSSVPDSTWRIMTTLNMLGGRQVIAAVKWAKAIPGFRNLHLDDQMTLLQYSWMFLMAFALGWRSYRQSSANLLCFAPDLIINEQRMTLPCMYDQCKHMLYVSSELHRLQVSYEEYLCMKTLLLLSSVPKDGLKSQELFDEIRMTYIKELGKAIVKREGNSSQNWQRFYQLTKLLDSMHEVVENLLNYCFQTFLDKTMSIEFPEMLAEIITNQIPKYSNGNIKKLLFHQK
Chain of Lysosomal acid glucosylceramidase (Homo sapiens) (P04062 whole entry, looked up): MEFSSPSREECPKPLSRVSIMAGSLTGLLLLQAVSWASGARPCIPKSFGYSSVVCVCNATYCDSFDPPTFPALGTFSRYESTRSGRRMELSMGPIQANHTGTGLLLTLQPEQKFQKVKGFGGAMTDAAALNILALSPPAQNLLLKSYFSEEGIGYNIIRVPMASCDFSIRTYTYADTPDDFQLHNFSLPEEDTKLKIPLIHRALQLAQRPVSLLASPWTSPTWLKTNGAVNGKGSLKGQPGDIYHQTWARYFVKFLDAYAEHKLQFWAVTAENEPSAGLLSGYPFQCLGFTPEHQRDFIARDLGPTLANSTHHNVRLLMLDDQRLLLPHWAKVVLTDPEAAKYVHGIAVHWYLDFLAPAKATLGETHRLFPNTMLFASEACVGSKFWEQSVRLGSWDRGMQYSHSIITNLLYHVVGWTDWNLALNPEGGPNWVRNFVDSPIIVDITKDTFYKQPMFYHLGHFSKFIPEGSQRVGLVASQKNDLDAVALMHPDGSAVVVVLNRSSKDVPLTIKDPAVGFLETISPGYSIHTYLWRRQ

Row | SMILES | Potency [1] [µM] | activity change, negative = inhibition [2] [%] | Potency [3] | activity change, negative = inhibition [4] [%] | activity, negative = inhibition [5] [%] | Potency [6] [µM] | Potency [7] [µM] | Potency [8] | Potency [9] | activity change, negative = inhibition [3]
1 | O=C1CN2CCN(CC2)CC(=O)Nc2ccc(cc2)S(=O)(=O)c2ccc(cc2)NC(=O)CN2CCN(CC2)CC(=O)Nc2ccc(cc2)S(=O)(=O)c2ccc(cc2)N1 | > 11.4 | 5.33 | inactive | 5.58 | 12.3 | > 46 | > 9.22 | inactive | inactive | 
2 | C[C@@H](N)[C@@H](C)Cc1ccccc1 | > 11.4 | 10.1 | inactive | 6.03 | 15.9 | > 46 | > 9.22 | inactive | inactive | 
3 | Cc1cc(C)c2nc3c(c([C@H](O)[C@@H]4CCCCN4)c2c1)CC/C3=C/c1ccc(Cl)cc1 | > 11.4 | 4.75 | inactive | -2.24 | 1.11 | > 46 | > 9.22 | inactive | inactive | 
4 | NS(=O)(=O)c1ccc(NCc2cnc3ccccc3n2)cc1 | > 11.4 | 5.55 |  | 6.06 | 3.16 | > 46 | > 9.22 | inactive | inactive | -18.2% [at 2.29 µM]
5 | Nc1nc(-c2ccccc2)c(-c2ccccc2)c(-c2nc(N)nc(-c3ccccc3)c2-c2ccccc2)n1 | > 11.4 | -1.08 | inactive | 16.1 | 3.19 | > 46 | > 9.22 | inactive | inactive | 
6 | Cn1c(=O)c2[nH]c(COCc3nc4c([nH]3)c(=O)n(C)c(=O)n4C)nc2n(C)c1=O | > 11.4 | 6.66 |  | 5.77 | -2.27 | > 46 | > 9.22 | inactive | inactive | 4.5% [at 2.29 µM]
7 | CC1=C[N+](=O)c2ccccc2[N+]1=O | > 11.4 | 5.1 | 6.31 µM (active) | 13.8 | 0.919 | > 46 | > 9.22 | inactive | inactive | 
8 | O=C(O)[C@H](CCc1ccccc1)N1C(=O)c2ccccc2C1=O | > 11.4 | -11.9 |  | -3.82 | 8.91 | > 46 | > 9.22 | inactive | inactive | -9.6% [at 2.29 µM]
9 | O=[N+]([O-])c1ccc(Cl)c(CNc2ncnc3c2ncn3[C@@H]2CCCCO2)c1 | > 11.4 | -3.17 | 5.01 µM (active) | 6.3 | 1.26 | > 46 | > 9.22 | inactive | inactive | 
10 | Nc1ncnc2nn([C@H]3O[C@@H](CO)[C@@H](O)[C@H]3O)nc12 | > 11.4 | -9.36 | inactive | 5.89 | -5.99 | > 46 | > 9.22 | inactive | inactive | 
11 | CC[C@@H](CS(=O)(=O)O)[N+](=O)[O-] | > 11.4 | 7.92 | inactive | 19.9 | 10.6 | > 46 | > 9.22 | inactive | inactive | 
12 | c1ccc2c(c1)C(=Nc1ccc(N=C3c4ccccc4-c4ccccc43)cc1)c1ccccc1-2 | > 11.4 | -0.81 |  | 10.5 | 4.55 | > 46 | > 9.22 | inactive | inactive | -19.6% [at 2.29 µM]
13 | Nc1cc(S(=O)(=O)O)cc2ccc(S(=O)(=O)O)cc12 | > 11.4 | 1.79 |  | 2.43 | -1.78 | > 46 | > 9.22 | inactive | inactive | -18.1% [at 2.29 µM]
14 | O=C(O)[C@@H]1Cc2c([nH]c3ccccc23)[C@@H](CCCCO)N1 | > 11.4 | -12.4 |  | 3.55 | -0.601 | > 46 | > 9.22 | inactive | inactive | -9.6% [at 2.29 µM]
